Hit rate of the full screen: of about 5,500 compounds, about 2,000 (36%) were called active. Not shown: some 18% with an inconclusive outcome. Cut-off read from the data, not from the text of the source: active = normalized growth mostly below about 0.91 (no sharp cut-off); inconclusive = no clear call, values can overlap the other calls; inactive = mostly above about 0.92. The list shows a part of the results.
Assay: chemical genetic growth profiling, strain panel (AID 1159580);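 note: tested at 20 µM; growth read once vehicle control cultures reached saturation at 30 °C; 1 = growth at the plate median or of vehicle wells; lower values mean less growth of the strain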
Details: S. cerevisiae deletion strains, growth OD

Measured: normalized growth

C/C=C(/C)C(=O)O[C@@H]1Cc2c(ccc3ccc(=O)oc23)OC1(C)C
inactive: locus YBR021W, strain FUR4, stronger effect = lower value 1.08 | locus YBR229C, strain ROT2, stronger effect = lower value 0.984 | locus YCL029C, strain bik1, stronger effect = lower value 1.01 | locus YDL035C, strain GPR1, stronger effect = lower value 0.974 | locus YDL074C, strain BRE1, stronger effect = lower value 0.976 | locus YDL101C, strain DUN1, stronger effect = lower value 1.01 | locus YDL134C, strain PPH21, stronger effect = lower value 0.947 | locus YDL185W, strain tfp1, stronger effect = lower value 1.01 | locus YDL192W, strain arf1, stronger effect = lower value 0.977 | locus YDR101C, strain arx1, stronger effect = lower value 1.03 | locus YDR150W, strain NUM1, stronger effect = lower value 0.934 | locus YDR162C, strain NBP2, stronger effect = lower value 0.927 | locus YDR318W, strain mcm21, stronger effect = lower value 0.962 | locus YDR388W, stronger effect = lower value 0.996 | locus YDR502C, strain sam2, stronger effect = lower value 1.03 | locus YEL061C, strain CIN8, stronger effect = lower value 0.95 | locus YER110C, stronger effect = lower value 1 | locus YER155C, strain BEM2, stronger effect = lower value 1 | locus YER167W, strain BCK2, stronger effect = lower value 0.978 | locus YGL078C, strain dbp3, stronger effect = lower value 0.991 | locus YGL086W, strain mad1, stronger effect = lower value 1.02 | locus YGL248W, strain PDE1, stronger effect = lower value 0.966 | locus YGR078C, strain PAC10, stronger effect = lower value 0.987 | locus YGR135W, strain pre9, stronger effect = lower value 0.97 | locus YGR252W, strain gcn5, stronger effect = lower value 1.05 | locus YHR030C, strain SLT2, stronger effect = lower value 0.992 | locus YHR079C, strain IRE1 (second series), stronger effect = lower value 0.987 | locus YHR094C, strain hxt1, stronger effect = lower value 0.989 | locus YHR129C, strain ARP1, stronger effect = lower value 0.973 | locus YHR200W, strain rpn10, stronger effect = lower value 1.01 | locus YIL066C, strain RNR3, stronger effect = lower value 0.979 | locus YIL073C, strain SPO22, stronger effect = lower value 0.96 | locus YIL125W, strain kgd1, stronger effect = lower value 1 | locus YIR030C, strain dcg1, stronger effect = lower value 0.989 | locus YJL095W, strain BCK1, stronger effect = lower value 0.937 | locus YJL134W, strain LCB3, stronger effect = lower value 0.985 | locus YJL168C, strain set2, stronger effect = lower value 1 | locus YJL187C, strain SWE1 (second series), stronger effect = lower value 0.984 | locus YJR043C, strain POL32, stronger effect = lower value 1.01 | locus YJR075W, strain HOC1, stronger effect = lower value 0.99 | locus YKL009W, strain mrt4, stronger effect = lower value 0.987 | locus YKL068W, stronger effect = lower value 0.983 | locus YKL085W, strain MDH1 (second series), stronger effect = lower value 0.978 | locus YKL085W, strain MDH1, stronger effect = lower value 0.978 | locus YKL190W, strain CNB1, stronger effect = lower value 0.935 | locus YKR001C, strain vps1, stronger effect = lower value 0.998 | locus YLR039C, strain RIC1, stronger effect = lower value 0.792 | locus YLR058C, strain SHM2, stronger effect = lower value 0.97 | locus YLR102C, strain apc9, stronger effect = lower value 0.99 | locus YLR262C, strain YPT6, stronger effect = lower value 0.761 | locus YLR268W, strain sec22, stronger effect = lower value 1 | locus YLR330W, strain CHS5, stronger effect = lower value 0.989 | locus YLR342W, strain FKS1 (second series), stronger effect = lower value 0.987 | locus YLR371W, strain rom2, stronger effect = lower value 1 | locus YLR418C, strain cdc73, stronger effect = lower value 1.06 | locus YML016C, strain PPZ1, stronger effect = lower value 0.987 | locus YML032C, strain rad52, stronger effect = lower value 0.969 | locus YML124C, strain tub3, stronger effect = lower value 0.982 | locus YMR078C, strain ctf18, stronger effect = lower value 0.985 | locus YMR223W, strain ubp8, stronger effect = lower value 0.974 | locus YMR307W, strain GAS1, stronger effect = lower value 0.716 | locus YNL067W, strain RPL9B, stronger effect = lower value 0.951 | locus YNL153C, strain GIM3, stronger effect = lower value 0.996 | locus YNL233W, strain BNI4, stronger effect = lower value 1 | locus YNL250W, strain rad50, stronger effect = lower value 0.981 | locus YNL271C, strain bni1, stronger effect = lower value 0.989 | locus YNL298W, strain CLA4, stronger effect = lower value 0.984 | locus YNL307C, strain MCK1, stronger effect = lower value 1 | locus YNR052C, strain pop2, stronger effect = lower value 0.915 | locus YOL012C, strain htz1 0.999 | locus YOL147C, strain pex11, stronger effect = lower value 0.99 | locus YOR061W, strain CKA2, stronger effect = lower value 0.974 | locus YOR069W, strain VPS5, stronger effect = lower value 0.975 | locus YOR136W, strain idh2, stronger effect = lower value 1.03 | locus YOR144C, strain elg1, stronger effect = lower value 0.992 | locus YOR184W, strain ser1, stronger effect = lower value 0.932 | locus YOR316C, strain cot1, stronger effect = lower value 0.987 | locus YPL241C, strain CIN2, stronger effect = lower value 0.953 | locus YPR119W, strain clb2, stronger effect = lower value 0.976 | locus YPR141C, strain kar3, stronger effect = lower value 0.981 | locus YPR163C, strain tif3, stronger effect = lower value 0.987 | locus YPR167C, strain met16, stronger effect = lower value 0.98 | strain wtn01, stronger effect = lower value 1.04
